Reference: PubChem BioAssay AID1259421 (Broad Institute, 2018)
Values joined by “and” are separate entries in the source; they are usually repeats but may differ in a detail not shown here. Equal entries are not always repeated. Out of some 6,400 compounds screened, about 610 (9.5%) were called active. Rule as the data show it: active = activity change below about -70%; inconclusive = no clear call, values can overlap the other calls; inactive = above that. The list comes from a sample in which actives are over-represented; it also holds similar structures and randomly drawn compounds. Some compounds were tested as several samples or in several runs, with calls that do not always agree. *1 amine or outer side, *2 acyl side, *3 side chain or, on linkers, in order; H or OH if unused. Where a SMILES comes first, the peptide text is derived from it. Bridges are numbered along the chain shown (N, C = ends). Roman numbers before positions name the chains, in order. [ ]: non-standard residue; d: D form. The star is where a group is joined. Actinocin(9to1) = Cc1c2oc3c(C)ccc(C(=O)[*:1])c3nc-2c(C(=O)[*:2])c(N)c1=O; NMeV = CN[CH](C(=O)O)C(C)C; Cbz = O=C(OCc1ccccc1)*; Sar = CNCC(=O)O

assay: Toxoplasma gondii ME49Luc growth in HeLa cells, luciferase, no IFN-y, primary screen (AID 1259421); settings: T. gondii ME49Luc in HeLa, 72 h, stronger effect = lower value, concentration not given here

SMILES	activity change, negative = inhibition
Cc1onc(-c2ccccc2)c1C(=O)NC1C(=O)N2[C@@H]1SC(C)(C)[C@@H]2C(=O)O (stereo partly specified)	8.03% (inactive)
Nc1cccc2c(=O)[nH][nH]c(=O)c12	7.31% (inactive)
CC[C@H](C)[C@@H]([C@@H](CC(=O)N1CCC[C@H]1[C@H](OC)[C@@H](C)C(=O)N[C@@H](Cc1ccccc1)c1nccs1)OC)N(C)C(=O)[C@@H](NC(=O)[C@H](C(C)C)N(C)C)C(C)C	-85.6% (active)
CCN1/C(=C/C(C)=O)Sc2ccc(OC)cc21	21% (inactive)
Cc1ccc(/C=C2/CNC/C(=C\c3ccc(C)cc3)C2=O)cc1	-85.7% (active)
CC[C@@H]1C(=O)N(C)c2cnc(Nc3ccc(C(=O)NC4CCC(N5CCN(CC6CC6)CC5)CC4)cc3OC)nc2N1C(C)C (stereo partly specified)	-84.3% (active)
CCN1CCCC(OC(=O)C(c2ccccc2)c2ccccc2)C1 (stereo unspecified)	9.52% (inactive) and 11.2% (inactive)
CC(C)(C)CC(=O)OCC(=O)[C@@]1(O)CCC2C3CCC4=CC(=O)C=C[C@]4(C)C3[C@@H](O)C[C@@]21C (stereo partly specified)	-8.37% (inactive)
CCc1ccc(OCc2ccccc2C(=O)Nc2ccc3nc(C)cc(N)c3c2)cc1	-82.4% (active)
CC(C)=CCCC(C)(OC1OC(COC2OC(CO)C(O)C2O)C(O)C(O)C1O)C1CCC2(C)C1C(O)CC1C3(C)CCC(OC4OC(CO)C(O)C(O)C4OC4OC(CO)C(O)C(O)C4O)C(C)(C)C3CCC12C (stereo unspecified)	4.49% (inactive)
C=C1CC2C3C=C(C)C4=CC(=O)CC[C@]4(C)C3CC[C@]2(C)[C@@]1(OC(C)=O)C(C)=O (stereo partly specified)	10.5% (inactive) and -22.4% (inactive)
c1cc(-c2cnn3cc(-c4ccc(N5CCNCC5)cc4)cnc23)c2cccnc2c1	-84.7% (active)
C1=C(CN2CCOCC2)COc2c1cccc2OCC1CNCCO1 (stereo unspecified)	2.39% (inactive)
Oc1ccc(Nc2nc(-c3ccc(Cl)cc3)cs2)cc1	28.7% (inactive)
O=C(O)c1ccc2cc(-c3ccc(O)c(C45CC6CC(CC(C6)C4)C5)c3)ccc2c1	-56% (inactive)
CN[C@@H](C)[C@H]1[C@H](O)C[C@@]2(C)[C@@H]3CC[C@H]4C(C)(C)[C@@H](NC)CC[C@@]45C[C@@]35CC[C@]12C	6.16% (inactive)
CCC(C)(C)C(=O)O	9.3% (inactive)
C=C[C@@]1(C)CC(=O)[C@]2(O)[C@@]3(C)[C@@H](O)CCC(C)(C)[C@@H]3[C@H](OC(=O)CCN(C)C)[C@H](OC(C)=O)[C@@]2(C)O1	0.0952% (inactive)
CO/N=C(/C(=O)NC1C(=O)N2C(C(=O)O)=C(CSc3nnnn3C)CSC12)c1csc(N)n1 (stereo unspecified)	8.82% (inactive)
COC(=O)c1cc(OC)c2c(c1-c1c(C(=O)OC)cc(OC)c3c1OCO3)OCO2	11.4% (inactive)
CC(C)C[C@@H](C=O)NC(=O)[C@H](CC(C)C)NC(=O)[C@H](CC(C)C)NC(=O)OCc1ccccc1 (Cbz-Leu-Leu-Leu-aldehyde)	-62.8% (inactive) and -91.5% (active)

SMILES	activity change, negative = inhibition
CO/N=C(\N)c1ccc(-c2ccc(-c3ccc(/C(N)=N/OC)cc3)o2)cc1	86.4% (inactive)
CCCC(=O)Oc1ccc2[nH]c(C(=O)c3cc4ccccc4[nH]3)cc2c1	5.11% (inactive)
CC(CCC(=O)NCC(=O)O)C1CCC2C3CCC4CC(O)CCC4(C)C3CC(O)C12C (stereo unspecified)	-5.76% (inactive)
COC(=O)C(c1ccccc1Cl)N1CCc2sccc2C1 (stereo unspecified)	6.54% (inactive)
COC(=O)NC(C)CNc1nccc(-c2cn(C(C)C)nc2-c2cc(Cl)cc(NS(C)(=O)=O)c2F)n1 (stereo unspecified)	-71.5% (active)
O=C(NO)c1cnc(N2CCN(S(=O)(=O)c3ccc4ccccc4c3)CC2)nc1	-82.9% (active)
CN1[C@@H]2CC[C@@H]1CC(OC(c1ccccc1)c1ccccc1)C2 (stereo partly specified)	11.3% (inactive)
CCN(CC)CCn1c(=O)c(Cc2ccc(OC)cc2)nc2ccccc21	-5.78% (inactive)
CCCCCCCCCCCCCCCC[N+](C)(C)Cc1ccccc1	-3.66% (inactive)
COc1cc(Br)c(S(=O)(=O)Nc2ccc(Cl)c(O[C@@H]3CCN(C)C3)c2)cc1OC	5.97% (inactive)
COC(=O)c1csc(C(=O)c2c[nH]c3ccccc23)n1	5.76% (inactive)
Cc1[nH]c(=O)c(C#N)cc1-c1ccc2nccn2c1	24.3% (inactive) and 0.856% (inactive)
Cn1cnc2nc(NCCO)nc(NCc3ccccc3)c21	-3.03% (inactive)
CCC1OC(=O)[C@H](C)C(=O)[C@H](C)[C@@H](OC2O[C@H](C)C[C@H](N(C)C)[C@H]2O)[C@](C)(OC)C[C@@H](C)C(=O)[C@H](C)[C@H]2N(CCCCn3cnc(-c4cccnc4)c3)C(=O)O[C@@]12C (stereo partly specified)	-5.19% (inactive)
CO/N=C(/C(=O)NC1C(=O)N2C(C(=O)O)=C(C[N+]3(C)CCCC3)CSC12)c1csc(N)n1 (stereo unspecified)	6.5% (inactive)
COc1cccc2c1C(=O)c1c(O)c3c(c(O)c1C2=O)C[C@@](O)(C(C)=O)C[C@@H]3O[C@H]1C[C@H](N)[C@H](O)[C@H](C)O1	-66.8% (inactive) and -6.1% (inactive) and -91.6% (active)
Cc1c2oc3c(C)ccc(C(=O)N[C@@H]4C(=O)N[C@H](C(C)C)C(=O)N5CCC[C@H]5C(=O)N(C)CC(=O)N(C)[C@@H](C(C)C)C(=O)O[C@@H]4C)c3nc-2c(C(=O)N[C@@H]2C(=O)N[C@H](C(C)C)C(=O)N3CCC[C@H]3C(=O)N(C)CC(=O)N(C)[C@@H](C(C)C)C(=O)O[C@@H]2C)c(N)c1=O (I: T[dV]P[Sar][NMeV] / II: T[dV]P[Sar][NMeV]; ester I:1-I:C, II:1-II:C; linker I:N-II:N via Actinocin(9to1))	-88.5% (active)
COc1ccc(/C=C/C(=O)c2ccc(O)cc2O)cc1	82.9% (inactive)
CC(=O)OCC(=O)[C@H]1CC[C@H]2[C@@H]3CCC4=CC(=O)CC[C@]4(C)[C@H]3CC[C@]12C	-73.9% (active) and -75.9% (active)
CCCCCCCCCCCCCCCCCCOC[C@H](COP(=O)(O)OCC[N+](C)(C)C)OC	5.04% (inactive)
N#Cc1ccc(C(c2ccc(C#N)cc2)n2cncn2)cc1	0.399% (inactive)

SMILES	activity change, negative = inhibition
CN(C)CCCO[C@H]1[C@@H](C(O)CO)OC2OC(C)(C)O[C@@H]21 (stereo partly specified)	4.68% (inactive)
CC1(C)O[C@@H]2CC3C4C[C@H](F)C5=CC(=O)CC[C@]5(C)C4[C@@H](O)C[C@]3(C)[C@]2(C(=O)CO)O1 (stereo partly specified)	-1.03% (inactive) and -3% (inactive)
C[N@+]12CCCC[C@@H]1CCC(=C(c1cccs1)c1cccs1)C2	13.6% (inactive)
C[C@H]1O[C@@H](O[C@H]2[C@@H](O)C[C@H](O[C@H]3[C@@H](O)C[C@H](O[C@H]4CC[C@]5(C)C6CC[C@]7(C)[C@@H](C8=CC(=O)OC8)CC[C@]7(O)C6CC[C@@H]5C4)O[C@@H]3C)O[C@@H]2C)C[C@H](O)[C@@H]1O (stereo partly specified)	-83.2% (active) and -93.3% (active)
CCOC(=O)CCNc1cc(N2CCc3ccccc3CC2)nc(-c2ccccn2)n1	-57.4% (inactive)
Cc1c2oc3c(C)ccc(C(=O)OC(C)C4NC(=O)C(C(C)C)N(C)C(=O)CN(C)C(=O)C5CCCN5C(=O)C(C(C)C)NC4=O)c3nc-2c(C(=O)OC(C)C2NC(=O)C(C(C)C)N(C)C(=O)CN(C)C(=O)C3CCCN3C(=O)C(C(C)C)NC2=O)c(N)c1=O (stereo unspecified) (I: cyclo([Sar][NMeV]TVP) / II: cyclo([Sar][NMeV]TVP); linker I:3-II:3 via Actinocin(9to1); configuration not given here)	-87.1% (active)
O=C1Cc2cc(Cl)ccc2N1	8.1% (inactive)
CN(C)CC/C=C1/c2ccccc2COc2ccccc21	-63.2% (inactive) and 23.5% (inactive) and 10.1% (inactive)
CC(NC(=O)Cc1cc(F)cc(F)c1)C(=O)NC(C(=O)OC(C)(C)C)c1ccccc1 (stereo unspecified)	5.05% (inactive)
CC(C)[C@@H](N)C(=O)O	5.34% (inactive)
COc1c(CC(=O)c2cc3c(cc2O)OC(C)(C)C(O)C3)ccc2c1C=CC(C)(C)O2 (stereo unspecified)	16.9% (inactive)
COc1ccc(CCCn2ncc3c2nc(N)n2nc(-c4ccco4)nc32)cc1	-11.7% (inactive)
O=c1cc(-c2ccccc2)oc2c(O)c(O)ccc12	-85.8% (active)
C[N+]1(C)C2CC(OC(=O)[C@@H](CO)c3ccccc3)CC1C1OC12 (stereo partly specified)	4.33% (inactive) and 10.7% (inactive)
O=[N+]([O-])c1cc(Cl)ccc1S(=O)(=O)N1CCN(Cc2ccccc2)CC1	26.6% (inactive)
CC[C@H](C)n1cc(C)c2c(C(=O)NCc3c(C)cc(C)[nH]c3=O)cc(-c3ccc(N4CCNCC4)nc3)cc21	1.27% (inactive)
CC1(C)CCC(C)(C)c2cc(Cn3cccn3)c(/C=C/c3ccc(C(=O)O)cc3)cc21	15.2% (inactive)
CC(SC(=O)c1cccs1)C(=O)NCC(=O)O (stereo unspecified)	13% (inactive)
CC(C)C(=O)OC[C@@]1(N=[N+]=[N-])O[C@@H](n2ccc(N)nc2=O)[C@H](OC(=O)C(C)C)[C@@H]1OC(=O)C(C)C	6.96% (inactive)
